Results as given in ChEMBL document CHEMBL3988442, “University of Dundee, Small-Polar-MMV Screening Library” (2021).
Hit rate of the full screen: of about 48,000 compounds, about 13,000 (27%) showed an effect of 50% or more. Some of the results follow.

Test system: Wolbachia pipientis
Assay: Anti-Wolbachia Cell-Based Screen
Format: functional
Parameters: scale not given: in the data most compounds retested in dose-response had high values
Settings: 5 µM

| SMILES | Percent Effect [%] |
| --- | --- |
| CN(C)c1ccnc(N2CCC(NCCOc3ccccc3)CC2)n1 | -8.661 |
| COC(CNC(=O)c1ccoc1)c1cccc(Cl)c1 (stereo not drawn) | -9.296 |
| CCCN1CCC(Cc2nc(CN3CCN(C)CC3)no2)CC1 | -14.74 |
| Cc1ccc(N2CCC(CCN3CCCC3=O)CC2)nn1 | 86.49 |
| CCOC[C@H]1CC[C@H]2[C@H](CCN2C(=O)c2cnccn2)O1 | 103.2 |
| CCN1CC[C@]2(CN(C(=O)[C@H]3CCCO3)C[C@H]2c2ccccc2)C1=O | -5.714 |
| CCN(Cc1ccncc1)Cc1cn(-c2ccccc2)nn1 | -1.691 |
| CCNC(c1ccc(Cl)cc1)c1cccnc1 (stereo not drawn) | 74.82 |
| O=C(NCC1(O)COCCN(Cc2ccc(O)cc2)C1)c1cnccn1 (stereo not drawn) | 136.8 |
| Cc1cnc(C)c(N2CCCC(CC3CC3)(C(=O)O)C2)n1 (stereo not drawn) | 0.08182 |
| CCCC(=O)Nc1ccc(CC(=O)N(CC)CC2CCCCO2)cc1 (stereo not drawn) | -7.616 |
| O=C(NCC1SCCc2ccccc21)c1cscn1 (stereo not drawn) | 1.343 |
| CC(C)CN1CC2(CCN(C(=O)C(O)c3cccc(Cl)c3)CC2)CC1=O (stereo not drawn) | 4.909 |
| CCc1nc(C)sc1CN1CC[C@](C)(O)[C@H](C)C1 | 84.46 |
| O=C1C(Nc2ccc3nccnc3n2)CCN1c1ccccc1 (stereo not drawn) | 8.259 |
| Cc1cc(C2CCCN(CCc3ccccn3)C2)n[nH]1 (stereo not drawn) | -3.98 |
| OC[C@@H](O)CN(CCC(F)(F)F)c1ncc(Cl)cn1 | -0.8071 |
| Cn1cc(C(=O)N2CCCC2c2ccc3c(c2)OCO3)ccc1=O (stereo not drawn) | 2.509 |
| Cc1cncc(C(=O)N2CCNCC2C(=O)Nc2ccc(C)nc2)c1 (stereo not drawn) | 4.535 |
| Cn1cc(C2CCCN2C(=O)c2cnc(-c3cccs3)s2)cn1 (stereo not drawn) | 79.27 |
| COc1ccc(C2CC(=O)NCc3nc4ccccn4c32)cn1 (stereo not drawn) | -7.087 |
| CN(Cc1ccc(Cl)s1)C(=O)CN(C)C1CCc2ccccc21 (stereo not drawn) | 3.858 |

| SMILES | Percent Effect [%] |
| --- | --- |
| CCC(=O)N(CC(N)=O)Cc1cccc(Oc2ccccc2)c1 | 9.242 |
| O=C(Nc1cnc(N2CCOCC2)nc1)c1ccc(C(F)(F)F)cc1 | -14.92 |
| CC(O)(CN1CCC(O)CC1)c1cccc(C(F)(F)F)c1 (stereo not drawn) | 104.1 |
| CCc1noc(CN(Cc2ccc3c(c2)OCO3)C2CCCC2)n1 | 130.5 |
| CN(C)C(=O)CN1CCC2(CCN(Cc3nccs3)CC2)C1=O.O=C(O)C(F)(F)F | -19.71 |
| Cn1cc(CN2CCC3(CCCN(C(=O)c4cnccn4)C3)C2)cn1 (stereo not drawn) | 7.413 |
| Cc1noc(C)c1CN1CCC2(CC1)NC(=O)CC2c1ccccc1.O=C(O)C(F)(F)F (stereo not drawn) | 92.37 |
| c1ccc(OCc2ccncc2)c(CNC2CCc3ncnn3C2)c1 (stereo not drawn) | -0.3287 |
| CS(=O)(=O)c1ccc2c(c1)N(C(=O)Cc1ccc(F)cc1)CCC2 | 9.452 |
| CC(=O)N1CCO[C@@H]2CN(C(=O)c3ccccc3)CC[C@@H]2C1 | -4.476 |
| CC(Cn1ccnc1)NC(=O)N1CCCN(Cc2cccs2)CC1 (stereo not drawn) | 98.79 |
| Cc1ccsc1-c1nccn1CCS(=O)(=O)N1CCCC1 | -5.417 |
| COc1cccc(COC(C)C(=O)N(C)Cc2nnc3n2CCC3)c1 (stereo not drawn) | -2.392 |
| Cc1noc(-c2ccc(N(C)Cc3nccs3)nc2)n1 | -5.626 |
| CN1CCCC[C@@H]2[C@H]1[C@@H](c1ccccc1)CCN2C(=O)c1ccccn1 | 98.54 |
| CSCCCN1CCn2nc(CNC(=O)N(C)C)cc2C1 | -17.64 |
| CCOc1ccccc1OC1CCN(Cc2ccn(C)c(=O)c2)CC1 | 96.61 |
| Cc1ccc(CN2CCC[C@]3(C(=O)O)CN(C)C[C@@H]3C2)s1.O=C(O)C(F)(F)F.O=C(O)C(F)(F)F | 119.8 |
| CS(=O)(=O)N[C@@H]1COC[C@@H]2CN(Cc3ccoc3)C[C@@H]21 | 104.1 |
| COc1cc(CNc2nc(C3CC3)no2)cc(OC)c1OC | 3.811 |
| O=S(=O)(CCc1ccccc1)Nc1cc(Cl)ccn1 | -16.02 |
| CC(NC(=O)C1CC1)c1cc(O)nc(-c2cccnc2)n1 (stereo not drawn) | 92.57 |

| SMILES | Percent Effect [%] |
| --- | --- |
| CN(CCCc1cnn(C)c1)Cc1cc2n(n1)CCCN(C)C2 | 94.13 |
| CCc1cnc(C)nc1NCCc1nc(N)cc(O)n1 | 1.724 |
| Cl.OC1CCN(Cc2c(C3CCCNC3)[nH]c3ncccc23)CC1 (stereo not drawn) | -8.296 |
| Cc1nccc(-c2cccc(NCc3nc(C(C)C)no3)c2)n1 | 4.778 |
| CN(C)CC(=O)N1CCc2ncnc(-c3ccsc3)c2CC1 | -2.469 |
| CCc1ccc(C(=O)N2CCCC(c3nn[nH]n3)C2)cc1 (stereo not drawn) | 6.219 |
| O=S(=O)(C1CC1)N1CCn2c(Cn3cccn3)cnc2C1 | 7.108 |
| Cc1csc(CN2C[C@@H]3COC[C@]3(COCC(=O)N(C)C)C2)n1.O=C(O)C(F)(F)F | 103.7 |
| O=C(CCc1ccc(C(F)(F)F)cc1)N1CCCS1(=O)=O | -13.79 |
| CC(=O)NCCNC(=O)c1cnc(-c2ccccc2)nc1 | -5.417 |
| CCN(Cc1ccco1)C(=O)Nc1cc(C(F)(F)F)c[nH]c1=O | 8.276 |
| CCN(CC1CCOC1)C(=O)Cn1nnn(-c2cccs2)c1=O (stereo not drawn) | -8.505 |
| Fc1cnc(N2CCC3(CC2)CC(OCc2cccnc2)CO3)nc1.O=C(O)C(F)(F)F.O=C(O)C(F)(F)F (stereo not drawn) | -2.608 |
| Cc1ccc(CN2CCN(c3ncccc3Cl)CC2CCO)cc1 (stereo not drawn) | -15.14 |
| NC(=O)c1ccc(N2CCN(Cc3cccc4nsnc34)CC2)nc1 | -18.45 |
| Cc1cccc2c1nc1n2[C@@H](CNC(=O)Cc2ccccc2)COC1 | -6.284 |
| CC1CN(CC(=O)NC(=O)NCc2cccs2)CCN1CC(F)(F)F (stereo not drawn) | 103.7 |
| Cc1noc([C@@H]2CCO[C@@H]3CCN(C(=O)Cc4ccsc4)C[C@@H]32)n1 | 6.284 |
| Cn1cnc(S(=O)(=O)N2C[C@@H]3CC[C@H](C2)N(Cc2cscn2)C3=O)c1 | -55.67 |
| Cn1ncc(Cl)c1C(=O)NCCN1CCC(O)(c2ccc(F)cc2)CC1 | 129.2 |
| COCC1CN(C(=O)Cc2ccccn2)Cc2ncnn2C1.O=C(O)C(F)(F)F (stereo not drawn) | -1.318 |
| Cc1noc(CN(C)Cc2ccc3c(c2)OCO3)n1 | 95.73 |

| SMILES | Percent Effect [%] |
| --- | --- |
| Cc1nn(CC(C)C)c(N(C)C)c1CNCc1cc2ccccc2[nH]1 | 5.6 |
| O=C(c1ccc(SC(F)(F)F)cc1)N1CCOCC1c1ncon1 (stereo not drawn) | -6.89 |
| COC(=O)CC(c1cnn(C)c1)c1oc(C)cc(=O)c1O (stereo not drawn) | 15.74 |
| CN1CCN(C)C2(CCN(Cc3ccc(C4CCCCO4)o3)CC2)C1 (stereo not drawn) | 27.87 |
| O=C(Cc1ccco1)N1C[C@H]2CCC[C@@]2(COCC2CC2)C1 | 4.43 |
| c1ncc2c(n1)CN(CC1CCCCO1)CC2 (stereo not drawn) | -13.48 |
| CCn1c(C)nnc1SCCNc1nc(C)nc2c1cnn2C | -4.457 |
| COc1cc(N2CCC3(CC2)CC(N2CCOCC2)C3)ncn1.O=C(O)C(F)(F)F | -37.73 |
| CS(=O)(=O)N1CC[C@H]2O[C@H](C(=O)NCc3cccnc3)CC[C@H]21 | -7.533 |
| CCc1nccn1C1CCCN(C(=O)c2cncn2-c2ccccc2)C1 (stereo not drawn) | -5.728 |
| C[C@@H]1CN(C2CCN(c3ccccc3F)CC2)C[C@]1(C)O | -10.13 |
| CO[C@@H]1CCN(S(=O)(=O)c2cn(C)cn2)[C@H]1Cc1cnn(C)c1.O=C(O)C(F)(F)F | 2.669 |
| O=C(NCCOCC(F)(F)F)c1ccc(-c2ccco2)[nH]c1=O | 3.056 |
| CN1CCC(N(C)C(=O)c2cnn(-c3cc(F)ccc3F)c2N)CC1 | 123.1 |
| CN(C)C(=O)Cc1ccc(NC(=O)NC2CCCC2)cc1 | 20.91 |
| CC(C)CC(=O)N1CC[C@@H]2[C@H](CC1)N(Cc1cccnc1)CCS2(=O)=O.O=C(O)C(F)(F)F.O=C(O)C(F)(F)F | 108.2 |
| O=C1CCC2(CCOC2)CN1Cc1nc2ccc(Cl)cc2[nH]1 (stereo not drawn) | -5.094 |
| CC(C)(O)CSCCNCc1ccc(Cl)c2cccnc12 | 7.695 |
| CNC(=O)c1cc(-c2ccccc2OC)[nH]n1 | 118.3 |
| N#Cc1ccc(CN2CCCC3(Cc4ccccc4CNC3=O)C2)cc1 (stereo not drawn) | 129.6 |
| Cc1ccc(NC2CCN(C(=O)CCc3ccccc3)CC2)nn1 | 109.9 |
| Cc1nccn1C1CCCN(C(=O)c2cccc(OCC(N)=O)c2)C1 (stereo not drawn) | 92.13 |

| SMILES | Percent Effect [%] |
| --- | --- |
| CCc1nnc2n1CCN(C(=O)CN(C)Cc1ccccc1)C2 | -3.292 |
| NC(=O)Cn1ccc(NC(=O)C2(c3ccc(F)cc3)CC2)n1 | -13.95 |
| O=C(CCCNC(=O)Nc1ccc(F)cc1)Nc1cn[nH]c1 | -3.689 |
| CC(C)COC(C)C(=O)NCc1ccc(N(C)C)cc1 (stereo not drawn) | -1.344 |
| O=C(Cn1nc(-c2cccs2)ccc1=O)N1CCCCCC1 | 16.15 |
| OC1CCN(c2ccccc2NCc2nc(-c3cccs3)no2)CC1 | 8.395 |
| COC(=O)C1CCN(C(=O)Nc2cc(-n3cccc3)ccc2F)CC1 | -12.66 |
| Cc1cc(=O)n2nc(Oc3ccc(C#N)cc3Cl)sc2n1 | 80.29 |
| CCC(Nc1nc(C(C)C)nc2c1cnn2C)c1ccncc1 (stereo not drawn) | -4.681 |
| Cc1ccc(-c2noc([C@H](N)CC(C)C)n2)nn1 | 0.7851 |
| O=S1(=O)CCCN1Cc1coc(-c2ccc(C(F)(F)F)cc2)n1 | -8.069 |
| Cc1cc(C)c(C(=O)N2CCN(c3ncccc3C#N)CC2)c(=O)[nH]1 | -2.204 |
| CN(CC1CCCO1)C1CCN(CCc2ccccn2)CC1 (stereo not drawn) | 4.903 |
| NCCn1cc(C(=O)NCc2ccccc2Cn2cccn2)nn1 | -26.32 |
| Cc1ccc(CNC(c2cccc(F)c2)c2nccn2C)o1.Cl (stereo not drawn) | -1.716 |
| CN(Cc1csc(-c2cccs2)n1)C(=O)CN1CCOC1=O | 19.54 |
| O=C(O)C(F)(F)F.O=C(O)C(F)(F)F.O=C(O)C(F)(F)F.c1cncc(CN2CCC3(CC2)CC(c2cccnc2)CO3)c1 (stereo not drawn) | 108.2 |
| CCNC(=O)CCc1c(C)nc2cc(O)nn2c1C | 5.527 |
| Cc1ccccc1CS(=O)(=O)CC(=O)N(C)Cc1ccccc1 | -7.305 |
| O=C(c1ccc2cc[nH]c2c1)N1CCC(Nc2cccnn2)CC1 | 107.6 |
